# Values joined by “and” are separate entries in the source; they are usually repeats but may differ in a detail not shown here. Identical values can stand only once. Records with an inconclusive call do not appear. A call without a number means that no potency is given here. Some compounds were tested as several samples or in several runs, with calls that do not always agree. Active and inactive are the calls of the source. The call rests on the fitted dose curve; in most records, active means well fitted curve in the direction sought with a large enough effect in the repeat runs; inconclusive means weak or mixed curves; inactive means no such curve, though single readings can be large; an effect the other way counts as inactive or inconclusive.
# What was measured:
# [1] = A CellTox Green Cytotoxicity Assay to monitor cytotoxicity in HEK293 cells - 40 hour (AID 1224871); further: nearly all actives have a fitted effect of over 45% in size; further: potency means the concentration at half of the fitted maximal effect
# Procedure, shortened: (§1)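 Homogeneous no-lysis format: HEK293 cell suspension mixed with CellTox Green reagent, seeded, incubated 5 h at 37 C/5% CO2, then dosed by pintool with compound in DMSO.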
# [2] = qHTS RealTime-Glo MT Cell Viability Assay in HEK293 cells - 16 hour (AID 1224872); further: nearly all actives have a fitted effect of over 50% in size; further: potency means the concentration at half of the fitted maximal effect
# Procedure, shortened: (§2)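 Luminescence generated by NanoLuc from substrate produced by living HEK293 cells served as the viability signal. Each value reflects the reading at its stated time point during continuous 40 h compound exposure at 37 C.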
# [3] = qHTS RealTime-Glo MT Cell Viability Assay in HepG2 cells - 8 hour (AID 1224873); further: nearly all actives have a fitted effect of over 55% in size; further: potency means the concentration at half of the fitted maximal effect
# Procedure, shortened: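 HepG2 cells (600/well) mixed with RealTime-Glo MT reagent, settled 5 h at 37 C/5% CO2 before compound addition. Nonlytic NanoLuc luminescence from viable-cell prosubstrate reduction read repeatedly during 40 h treatment at 37 C.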
# [4] = qHTS RealTime-Glo MT Cell Viability Assay in HEK293 cells - 40 hour (AID 1224874); settings: RealTime-Glo luminescence; max response: stronger effect = lower value; further: nearly all actives have a fitted effect of over 50% in size; further: potency means the concentration at half of the fitted maximal effect
# Procedure, shortened: (§3)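 Measured as luminescence from the same continuously cultured HEK293 wells at successive time points (0, 8, 16, 24, 32, 40 h) after compound addition. Reagent present from seeding; dosing at 5 h; incubation 37 C.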
# [5] = A CellTox Green Cytotoxicity Assay to monitor cytotoxicity in HEK293 cells - 24 hour (AID 1224875); further: series mostly up to about 77 µM; nearly all actives have a fitted effect of over 45% in size
# Procedure, shortened: as §1
# [6] = A CellTox Green Cytotoxicity Assay to monitor cytotoxicity in HepG2 cells - 16 hour (AID 1224876); further: nearly all actives have a fitted effect of over 45% in size; further: potency means the concentration at half of the fitted maximal effect
# Procedure, shortened: (§4)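 Fluorescent DNA-binding dye, 600 HepG2 cells/well, 5 h preincubation then compound in DMSO; same plates read at 0–40 h, 37 C.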
# [7] = qHTS RealTime-Glo MT Cell Viability Assay in HepG2 cells - 32 hour (AID 1224877); further: nearly all actives have a fitted effect of over 55% in size; further: potency means the concentration at half of the fitted maximal effect
# Procedure, shortened: (§5)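 Tox21 10K library screened in qHTS format on HepG2 cells carrying RealTime-Glo reagents. Compounds were added after a 5 h preincubation, and the luminescent signal from continuous culture was measured repeatedly during 40 h treatment.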
# [8] = A CellTox Green Cytotoxicity Assay to monitor cytotoxicity in HepG2 cells - 24 hour (AID 1224878); further: nearly all actives have a fitted effect of over 45% in size; further: potency means the concentration at half of the fitted maximal effect
# Procedure, shortened: as §4
# [9] = A CellTox Green Cytotoxicity Assay to monitor cytotoxicity in HepG2 cells - 40 hour (AID 1224879); further: nearly all actives have a fitted effect of over 40% in size; further: potency means the concentration at half of the fitted maximal effect
# Procedure, shortened: as §4
# [10] = A CellTox Green Cytotoxicity Assay to monitor cytotoxicity in HEK293 cells - 32 hour (AID 1224881); further: nearly all actives have a fitted effect of over 40% in size; further: potency means the concentration at half of the fitted maximal effect
# Procedure, shortened: as §1
# [11] = A CellTox Green Cytotoxicity Assay to monitor cytotoxicity in HepG2 cells - 0 hour (AID 1224882); further: nearly all actives have a fitted effect of over 35% in size
# Procedure, shortened: as §4
# [12] = A CellTox Green Cytotoxicity Assay to monitor cytotoxicity in HepG2 cells - 32 hour (AID 1224883); further: nearly all actives have a fitted effect of over 50% in size; further: potency means the concentration at half of the fitted maximal effect
# Procedure, shortened: as §4
# [13] = A CellTox Green Cytotoxicity Assay to monitor cytotoxicity in HEK293 cells - 8 hour (AID 1224884); further: nearly all actives have a fitted effect of over 35% in size
# Procedure, shortened: as §1
# [14] = qHTS RealTime-Glo MT Cell Viability Assay in HepG2 cells - 16 hour (AID 1224885); further: nearly all actives have a fitted effect of over 50% in size; further: potency means the concentration at half of the fitted maximal effect
# Procedure, shortened: as §5
# [15] = qHTS RealTime-Glo MT Cell Viability Assay in HEK293 cells - 24 hour (AID 1224886); further: nearly all actives have a fitted effect of over 50% in size; further: potency means the concentration at half of the fitted maximal effect
# Procedure, shortened: as §2
# [16] = qHTS RealTime-Glo MT Cell Viability Assay in HEK293 cells - 8 hour (AID 1224887)
# Procedure, shortened: as §3
# [17] = A CellTox Green Cytotoxicity Assay to monitor cytotoxicity in HEK293 cells - 16 hour (AID 1224888); further: nearly all actives have a fitted effect of over 35% in size
# Procedure, shortened: as §1
# [18] = qHTS RealTime-Glo MT Cell Viability Assay in HepG2 cells - 0 hour (AID 1224889); further: nearly all actives have a fitted effect of over 50% in size
# Procedure, shortened: as §5
# [19] = A CellTox Green Cytotoxicity Assay to monitor cytotoxicity in HepG2 cells - 8 hour (AID 1224890); further: nearly all actives have a fitted effect of over 45% in size; further: potency means the concentration at half of the fitted maximal effect
# Procedure, shortened: as §4
# [20] = qHTS RealTime-Glo MT Cell Viability Assay in HEK293 cells - 0 hour (AID 1224880)
# Procedure, shortened: as §3
smiles,measurement,setting,value
CCCCCON=O,Potency,[1],inactive
same,Potency,[2],inactive
same,Potency,[3],inactive
same,max response,[4],1.89% (inactive)
same,Potency,[5],inactive
same,Potency,[6],inactive
same,Potency,[7],inactive
same,Potency,[8],inactive
same,Potency,[9],inactive
same,Potency,[10],inactive
same,Potency,[11],inactive
same,Potency,[12],inactive
same,Potency,[13],inactive
same,Potency,[14],inactive
same,Potency,[15],inactive
same,Potency,[16],inactive
same,Potency,[17],inactive
same,Potency,[18],inactive
same,Potency,[19],inactive
CCN(CC)CCc1c[nH]c2ccccc12,Potency,[1],inactive
same,Potency,[2],inactive
same,Potency,[3],inactive
same,max response,[4],6.8% (inactive)
same,Potency,[5],inactive
same,Potency,[6],inactive
same,Potency,[7],inactive
same,Potency,[8],inactive
same,Potency,[9],inactive
same,Potency,[10],inactive
same,Potency,[11],inactive
same,Potency,[12],inactive
same,Potency,[13],inactive
same,Potency,[14],inactive
same,Potency,[15],inactive
same,Potency,[16],inactive
same,Potency,[17],inactive
same,Potency,[18],inactive
same,Potency,[19],inactive
COc1nc(C)nc(NC(=O)NS(=O)(=O)c2ccccc2Cl)n1,Potency,[1],inactive
same,Potency,[2],inactive
same,Potency,[3],inactive
same,Potency,[5],inactive
same,Potency,[6],inactive
same,Potency,[7],inactive
same,Potency,[8],inactive
same,Potency,[9],inactive
same,Potency,[20],inactive
same,Potency,[10],inactive
same,Potency,[11],inactive
same,Potency,[12],inactive
same,Potency,[13],inactive
same,Potency,[14],inactive
same,Potency,[15],inactive
same,Potency,[16],inactive
same,Potency,[17],inactive
same,Potency,[18],inactive
same,Potency,[19],inactive
O=[N+]([O-])c1ccc(CCl)cc1,Potency,[1],inactive
same,Potency,[2],inactive
same,Potency,[3],inactive
same,Potency,[5],inactive
same,Potency,[6],inactive
same,Potency,[7],inactive
same,Potency,[8],inactive
same,Potency,[9],inactive
same,Potency,[10],inactive
same,Potency,[11],inactive
same,Potency,[12],inactive
same,Potency,[13],inactive
same,Potency,[14],inactive
same,Potency,[16],inactive
same,Potency,[17],inactive
same,Potency,[18],inactive
COc1ccc2c(c1OC)C(=O)O[C@@H]2[C@H]1c2cc3c(cc2CCN1C)OCO3,Potency,[1],inactive
same,Potency,[2],inactive
same,Potency,[3],inactive
same,Potency,[5],inactive
same,Potency,[6],inactive
same,Potency,[7],inactive
same,Potency,[8],inactive
same,Potency,[9],inactive
same,Potency,[20],inactive
same,Potency,[10],inactive
same,Potency,[11],inactive
same,Potency,[12],inactive
same,Potency,[13],inactive
same,Potency,[14],inactive
same,Potency,[15],inactive
same,Potency,[16],inactive
same,Potency,[17],inactive
same,Potency,[18],inactive
same,Potency,[19],inactive
CCCCCCCCCCCCCCn1cc[n+](C)c1,Potency,[1],39 µM (active) and 38.5 µM (active) and inactive
same,Potency,[2],55 µM (active) and 24.3 µM (active)
same,Potency,[3],49.1 µM (active) and inactive
same,Potency,[4],2.76 µM (active) and 1.93 µM (active)
same,Potency,[6],34.7 µM (active) and 43.2 µM (active) and inactive
same,Potency,[7],21.9 µM (active) and 38.5 µM (active) and inactive
same,Potency,[8],24.6 µM (active) and 38.5 µM (active) and inactive
same,Potency,[9],19.5 µM (active) and 21.6 µM (active) and inactive
same,Potency,[20],inactive
same,Potency,[10],34.7 µM (active) and 38.5 µM (active) and inactive
same,Potency,[11],inactive
same,Potency,[12],21.9 µM (active) and 24.3 µM (active) and inactive
same,Potency,[14],39 µM (active) and 54.4 µM (active) and inactive
same,Potency,[15],7.78 µM (active) and 8.62 µM (active)
same,Potency,[18],inactive
same,Potency,[19],39 µM (active) and 48.5 µM (active) and inactive
Cc1cccc(Cc2cnc[nH]2)c1C,Potency,[1],inactive
same,Potency,[2],inactive
same,Potency,[3],inactive
same,max response,[4],-0.68% (inactive)
same,Potency,[5],inactive
same,Potency,[7],inactive
same,Potency,[20],inactive
same,Potency,[10],inactive
same,Potency,[13],inactive
same,Potency,[14],inactive
same,Potency,[15],inactive
same,Potency,[16],inactive
same,Potency,[17],inactive
same,Potency,[18],inactive
N#Cc1ccc(N(CC(N)=O)CC(F)(F)F)cc1C(F)(F)F,Potency,[1],inactive
same,Potency,[2],inactive
same,Potency,[3],inactive
same,Potency,[5],inactive
same,Potency,[6],inactive
same,Potency,[7],inactive
same,Potency,[8],inactive
same,Potency,[9],inactive
same,Potency,[20],inactive
same,Potency,[10],inactive
same,Potency,[11],inactive
same,Potency,[12],inactive
same,Potency,[13],inactive
same,Potency,[14],inactive
same,Potency,[15],inactive
same,Potency,[16],inactive
same,Potency,[17],inactive
same,Potency,[18],inactive
same,Potency,[19],inactive
N#CSCc1ccccc1,Potency,[1],inactive
same,Potency,[2],inactive
same,Potency,[3],inactive
same,Potency,[5],inactive
same,Potency,[6],inactive
same,Potency,[7],inactive
same,Potency,[8],inactive
same,Potency,[9],inactive
same,Potency,[20],inactive
same,Potency,[10],inactive
same,Potency,[11],inactive
same,Potency,[12],inactive
same,Potency,[13],inactive
same,Potency,[14],inactive
same,Potency,[16],inactive
same,Potency,[17],inactive
same,Potency,[18],inactive
same,Potency,[19],inactive
Nc1ccc(Cl)cc1C(=O)c1ccccc1F,Potency,[1],inactive
same,Potency,[2],inactive
same,Potency,[3],inactive
same,max response,[4],-9.35% (inactive)
same,Potency,[5],inactive
same,Potency,[7],inactive
same,Potency,[20],inactive
same,Potency,[10],inactive
same,Potency,[11],inactive
same,Potency,[14],inactive
same,Potency,[15],inactive
same,Potency,[16],inactive
same,Potency,[17],inactive
same,Potency,[18],inactive
same,Potency,[19],inactive
O=[N+]([O-])[O-].[Tl+],Potency,[1],inactive
same,Potency,[2],inactive
same,Potency,[3],inactive
same,Potency,[5],inactive
same,Potency,[6],inactive
same,Potency,[7],inactive
same,Potency,[8],inactive
same,Potency,[9],inactive
same,Potency,[20],inactive
same,Potency,[10],inactive
same,Potency,[11],inactive
same,Potency,[12],inactive
same,Potency,[13],inactive
same,Potency,[14],inactive
same,Potency,[15],inactive
same,Potency,[16],inactive
same,Potency,[17],inactive
same,Potency,[18],inactive
same,Potency,[19],inactive
CNC(=O)Oc1cc(C)cc(C(C)C)c1,Potency,[1],inactive
same,Potency,[2],inactive
same,Potency,[3],inactive
same,Potency,[5],inactive
same,Potency,[6],inactive
same,Potency,[7],inactive
same,Potency,[8],inactive
same,Potency,[9],inactive
same,Potency,[20],inactive
same,Potency,[10],inactive
same,Potency,[11],inactive
same,Potency,[12],inactive
same,Potency,[14],inactive
same,Potency,[15],inactive
same,Potency,[16],inactive
same,Potency,[17],inactive
same,Potency,[18],inactive
same,Potency,[19],inactive
ClC(Cl)C(Cl)(Cl)Cl,Potency,[1],inactive
same,Potency,[2],inactive
same,Potency,[3],inactive
same,Potency,[5],inactive
same,Potency,[6],inactive
same,Potency,[7],inactive
same,Potency,[8],inactive
same,Potency,[9],inactive
same,Potency,[20],inactive
same,Potency,[10],inactive
same,Potency,[11],inactive
same,Potency,[12],inactive
same,Potency,[13],inactive
same,Potency,[14],inactive
same,Potency,[15],inactive
same,Potency,[16],inactive
same,Potency,[17],inactive
same,Potency,[18],inactive
same,Potency,[19],inactive
COP(=S)(NC(C)C)Oc1ccc(C)cc1[N+](=O)[O-] (configuration not stated),Potency,[1],inactive
same,Potency,[2],inactive
same,Potency,[3],inactive
same,Potency,[5],inactive
same,Potency,[6],inactive
same,Potency,[7],inactive
same,Potency,[8],inactive
same,Potency,[9],inactive
same,Potency,[10],inactive
same,Potency,[11],inactive
same,Potency,[12],inactive
same,Potency,[13],inactive
same,Potency,[14],inactive
same,Potency,[15],inactive
same,Potency,[16],inactive
same,Potency,[17],inactive
same,Potency,[18],inactive
